Assay outcomes deposited in PubChem BioAssay by several laboratories.
The list is not random: actives were taken first. Their share in the collection is about 3%.
CF NFkB block – inhibitors of cystic fibrosis induced NF-kB | 360,000 compounds, 0.86% hits | AID 588850 | inhibition, % at 5 µM | KKLEB NF-kB-GFP reporter, PAF-induced, GFP fluorescence overnight;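 active = at least 50% inhibition at 5 µM, scaled per plate between neutral and stimulator controls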;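 note: PAF is a Pseudomonas aeruginosa culture filtrate used as stimulus; plate controls were PAF-stimulated DMSO wells for no effect and unstimulated DMSO wells for full effect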
KKLEB cytotox – counter-screen for CF NF-kB inhibitors: cytotoxicity | KKLEB CF airway cells viability, ATPlite luminescence, overnight; active compounds read low; cells stimulated with P. aeruginosa culture filtrate | activity change (cytotoxicity), % at 5 µM | 360,000 compounds, 0.36% hits;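 active = corrected activity change at or below -50% at 5 µM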
TRPM1 prom inh – reduces MITF-dependent TRPM1 promoter luciferase signal; 330,000 compounds, 0.83% hits; AID 488899; SK-MEL-5 TRPM1 promoter luciferase, 24 h; inhibition, % at 12.5 µM;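 active = mean inhibition across replicates of 60% or more, whatever share of single replicates reaches that level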
EBV LMP1 NFkB – inhibitors of Epstein-Barr LMP1-induced NF-kappaB reporter | 350,000 compounds, 0.69% hits | inhibition, % at 12.5 µM | LMP1-induced NF-kappaB luciferase reporter cells, luminescence; in the data active = inhibition above about 41%;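 note: 0% = neutral control wells and 100% = reference inhibitor control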
Peg3 prom inh – Peg3 promoter activity inhibition; AID 588405; 360,000 compounds, 1.7% hits; inhibition, % at 20 µM; HeLa PEG-Prom luciferase reporter, luminescence, overnight;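 active = inhibition of at least 50% at 20 µM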
HIF-2a block – blocks HIF-2a reporter activity; inhibition, % at 18.8 µM; 360,000 compounds, 0.72% hits; AID 624352; 786-0 RCC cells HIF-2a reporter, luciferase luminescence, overnight;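 active = inhibition of the luminescence signal of 40% or more relative to plate controls, in a single-dose primary screen at 18.75 µM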
Mdm2-MdmX confirm – Mdm2/MdmX (human) interaction inhibition, confirmed; shares compounds with HIF-2a block; SaOS-2 split-luciferase Mdm2/MdmX complementation, luminescence; inhibition, % at 8 µM; 740 compounds, 99% hits;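 active = mean inhibition of the luminescence signal across two replicates at or above 26 percent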
HIF-2a inh conf – confirmation of HIF-2a inhibitors. shares compounds with HIF-2a block. 786-0 RCC cells, HIF-2a luciferase reporter luminescence, overnight. inhibition, % at 18.8 µM. 1,800 compounds, 56% hits. AID 651580;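 active = mean inhibition across four replicates of at least 40 percent at the single tested concentration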
HIF-1a counter – inhibits HIF-1a reporter, a counter-screen for HIF-2a inhibitors. AID 651589. inhibition, % at 18.8 µM. 1,800 compounds, 72% hits. MiaPaCa-2 HIF-1a luciferase reporter, desferoxamine, overnight. shares compounds with HIF-2a block;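 active = mean inhibition of the reporter signal across four replicates at the single tested dose of 50% or more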
An asterisk follows results filed as active; ? = inconclusive; / = not tested or not shown.

SMILES	CF NFkB block	KKLEB cytotox	TRPM1 prom inh	EBV LMP1 NFkB	Peg3 prom inh	HIF-2a block	Mdm2-MdmX confirm	HIF-2a inh conf	HIF-1a counter
C[C@H](CO)N1C[C@H](C)[C@@H](CN(C)S(=O)(=O)c2ccc(F)cc2)Oc2ccc(NS(=O)(=O)c3ccc(F)cc3)cc2C1=O	-13.5	2.5	-20.8	-3.9	-1.1	11.8	/	/	/
O=C(Nc1ccc2nc3n(c(=O)c2c1)CCCCC3)c1c(F)ccc([N+](=O)[O-])c1F	86.8*	-86.9*	96.9*	80.1*	108.0*	88.3*	103.2*	98.0*	96.5*
CC(C)(C)c1cc(C(=O)NN)n(Cc2ccc(F)cc2)n1	9.0	-14.6	6.4	6.5	4.9	13.0	/	/	/
COc1cc(/C=C/C(=O)Nc2ccc(S(=O)(=O)Nc3ncccn3)cc2)ccc1OCC#N	-0.8	-1.4	/	-3.6	1.6	-2.5	/	/	/
CC(OC(=O)c1ccc(S(C)(=O)=O)c([N+](=O)[O-])c1)C(=O)NC1C2CC3CC(C2)CC1C3 (configuration not stated)	95.0*	-46.8	/	/	95.0*	92.9*	/	87.5*	100.0*
Nc1nc(N)c2c(ccc3c2ccn3Cc2cccc([N+](=O)[O-])c2)n1	16.6	-41.5	/	/	99.8*	89.1*	/	12.0	104.6*
Cc1cccc(C)c1N1C(=O)c2ccccc2NC(=O)C1C(=O)NCC(C)C (configuration not stated)	/	/	/	/	/	6.2	/	/	/
O=C(N/N=C\c1c(O)ccc2ccccc12)c1ccc(S(=O)(=O)N2CCCCC2)cc1	9.0	-34.6	75.5*	68.5*	64.3*	29.0	87.5*	/	/
Cc1ccc(C2(c3ccc(C)cc3)CC2C(=O)Nc2ccc([N+](=O)[O-])cc2O)cc1 (configuration not stated)	84.2*	-84.8*	74.0*	38.3	52.8*	-18.1	95.5*	/	/
CCCc1cc(=O)[nH]c(SCC(=O)N2N=C(c3ccc(Cl)cc3)CC2c2ccco2)n1 (configuration not stated)	-1.9	1.0	-2.1	-6.8	13.0	40.3*	/	-16.5	81.6*
O=C(Nc1ccc(F)cc1)C(c1ccccc1)N1CCN(c2cccc(C(F)(F)F)n2)CC1 (configuration not stated)	/	/	/	/	/	-11.0	/	/	/
O=C(N/N=C/c1ccc([N+](=O)[O-])s1)c1ccccc1Br	-14.8	1.0	90.3*	7.9	28.4	69.6*	/	75.5*	91.4*
NC(CO)c1csc(NC(=O)Nc2cccc(Cl)c2)n1 (configuration not stated)	-5.0	3.6	/	/	-3.1	-17.2	/	/	/
CCOc1ccc(N=C(NN)c2ccc3ccccc3n2)cc1	8.5	-4.9	14.2	25.7	2.7	48.9*	/	45.1*	66.2*
CCCCn1c(=O)[nH]c(=O)c2c1nc(Cn1ncc(Cl)c(Cl)c1=O)n2CCC	103.4*	-80.7*	92.1*	-45.7	103.6*	95.9*	103.5*	71.2*	97.4*
Cc1ccc(Oc2c(C(N)=O)cc([N+](=O)[O-])cc2[N+](=O)[O-])cc1	84.9*	-94.8*	92.3*	11.8	105.9*	94.3*	102.5*	73.9*	102.0*
Cc1ccc(OCC(=O)c2cc(C)n(Cc3cccs3)c2C)c([N+](=O)[O-])n1	4.6	-0.5	2.0	34.6	42.7	58.1*	/	71.8*	95.3*
O=C(OCn1ncc(Cl)c(Cl)c1=O)c1ccc(C(F)(F)F)cc1	49.2	-12.3	53.5	-32.4	105.4*	93.3*	103.0*	60.4*	104.5*
O=C(CCN1C(=O)/C(=C/c2ccccc2Cl)SC1=S)NNC(=O)c1cccnc1	6.6	-10.4	10.5	-2.3	0.0	-10.0	/	/	/
CCC(C)(C)NC(=O)c1ccc(Sc2nncn2C)c([N+](=O)[O-])c1	13.5	-13.4	8.2	-1.8	5.5	12.7	/	/	/
CC(=O)C(=Cc1ccccc1)c1ccccc1	/	/	/	/	/	11.6	/	/	/
COCCCn1cc(CN2CC(N3CCN(Cc4cccc(C)c4)CC3)CS2(=O)=O)nn1 (configuration not stated)	/	/	/	/	/	3.1	/	/	/
O=[N+]([O-])c1c(Nc2cccc(O)c2)cc(Cl)c2nonc12	91.3*	-91.6*	77.5*	56.0*	102.8*	89.7*	103.7*	95.3*	105.1*
Cc1cc(C)cc(C(O)c2ncc(-c3ccccc3)[nH]2)c1 (configuration not stated)	6.1	7.1	/	/	9.1	5.4	/	/	/
CCOc1ccc(-c2cc(CCCC(=O)Nc3cccc(OC)c3)no2)cc1	5.6	-6.2	?	46.6*	-12.5	41.5*	/	52.4*	70.1*
SMILES	CF NFkB block	KKLEB cytotox	TRPM1 prom inh	EBV LMP1 NFkB	Peg3 prom inh	HIF-2a block	Mdm2-MdmX confirm	HIF-2a inh conf	HIF-1a counter
Clc1ccc2c(N/N=C/c3ccccc3Br)ccnc2c1	-49.7	-42.6	83.4*	-28.4	84.0*	-27.3	102.7*	/	/
Cc1ccc(NC(=O)CN(C)C(=O)C2CSC3(C)CCC(=O)N23)cc1 (configuration not stated)	-5.9	11.2	/	-3.4	1.1	18.9	/	/	/
COc1ccc(NC(=O)CN(C)C(=O)C2(c3ccccc3)CCCC2)cc1	-107.8	4.6	40.1	-21.3	45.4	51.1*	/	32.5	15.1
Cc1ccc2c(C(=O)CCl)c(C)[nH]c2c1	78.4*	-31.8	69.0*	3.6	50.0	-0.2	103.2*	/	/
COC(=O)CSc1nc(N)c(C#N)c(-c2ccc(O)cc2)c1C#N	11.9	-9.0	-9.2	7.7	7.7	40.1*	/	34.9	21.1
Nc1sc(Cc2ccccc2)cc1C(=O)c1c(-c2ccccc2)[nH]c2ccccc12	/	/	/	/	/	17.8	/	/	/
Cc1ccc(Cl)cc1NC(=O)c1cc2ccccc2cc1O	50.9*	-54.8*	72.0*	36.9	2.3	-142.8	100.7*	/	/
COC(=O)c1cc2nc(-c3ccccc3)cc(C)n2n1	-16.9	9.0	11.8	0.8	4.0	6.6	/	/	/
O=C(N/N=C/c1ccc([N+](=O)[O-])s1)c1ccccc1	-34.6	39.7	105.0*	16.8	1.1	51.1*	/	49.0*	67.5*
CC(=NNC(=O)c1ccncc1)c1cc(Cl)ccc1Cl	-13.0	11.4	-0.3	36.4	-8.8	6.9	/	/	/
CCOC(=O)C1=CCC(c2cccc(C)c2)N(S(=O)(=O)c2ccc(C)cc2)C1 (configuration not stated)	29.4	-15.6	/	/	28.0	1.2	/	/	/
CCCCCc1ccc(OCCCC[n+]2ccc(C)cc2)c(CCCCC)c1	74.9*	-66.8*	100.6*	20.0	99.7*	10.6	103.2*	/	/
CCCCCCCC/C=C\CCCCCCCC(=O)NCCO	10.9	27.3	-6.7	9.6	-9.6	-1.9	/	/	/
CCCCNC(=O)C[C@@H]1C[C@@]2(C(=O)OCC)CCCC=C2N(Cc2ccco2)C1=O	/	/	/	/	/	-6.0	/	/	/
